# Source: PubChem BioAssay AID1974 (The Scripps Research Institute Molecular Screening Center, 2009)
# Screen size: about 300,000 compounds; about 3,200 (1.1%) were called active. The list comes from a sample in which actives are over-represented; it also holds similar structures and randomly drawn compounds. Values without a mark were called inactive.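 How the source made its calls: active means inhibition above the campaign mean inhibition plus 3 SD (cut at about 35% in these data); inactive means the rest.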
# Molecular target: Glutathione S-transferase omega-1 (Homo sapiens) (UniProt P78417)
# Test: inhibitors of recombinant GSTO1, primary screen, counter-screen for RBBP9 inhibitor project, biochemical, fluorescence polarization (AID 1974);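 further: 0% = GSTO1-1 with DMSO and 100% = wells lacking GSTO1-1 enzyme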
# Details: recombinant GSTO1, activity-based probe fluorescence polarization; at 5.96 µM; stronger effect = higher value
# Sequence of Glutathione S-transferase omega-1 (Homo sapiens) (P78417 whole entry, looked up): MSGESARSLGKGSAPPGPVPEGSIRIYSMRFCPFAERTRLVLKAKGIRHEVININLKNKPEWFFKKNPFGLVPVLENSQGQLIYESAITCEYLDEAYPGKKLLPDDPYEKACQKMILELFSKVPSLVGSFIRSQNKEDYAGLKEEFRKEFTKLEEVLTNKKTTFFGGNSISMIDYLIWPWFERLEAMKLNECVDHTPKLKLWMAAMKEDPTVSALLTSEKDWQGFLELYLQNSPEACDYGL
row,Compound,inhibition
1,O=C(NCCS(=O)(=O)N1CCN(c2ccccc2)CC1)c1ccco1,1.82%
2,Clc1ccc(N/N=C/c2cccs2)nn1,6.83%
3,N#CC1(NC(=O)COC(=O)CSc2ccc(F)cc2)CCCCC1,6.75%
4,CN(CC(=O)NNC(=O)CNC(=O)c1ccccc1Cl)S(=O)(=O)c1ccc(Cl)cc1,5.54%
5,Cc1ccc(S(=O)(=O)C(C#N)c2nc3ccccc3nc2N2CCCC2)cc1C (stereo not drawn),51.4% (active)
6,C#CCOCCOCCOCCNc1nc(N2CCN(C(=O)CCCCCCCCCCNC(=O)[C@H](CCCCN)n3cc(C)nn3)CC2)nc(N2CCN(C(=O)CCCCCCCCCCNC(=O)[C@H](CO)n3cc(CCCSC)nn3)CC2)n1,4.17%
7,C#CCOCCOCCOCCNc1nc(N2CCN(C(=O)CCCCCCCCCCNC(=O)Cn3cc(CCCCCN)nn3)CC2)nc(N2CCN(C(=O)CCCCCCCCCCNC(=O)[C@H](CO)n3cc(CCCSC)nn3)CC2)n1,4.11%
8,C=CCOc1c(Br)cc(/C=N\n2nnnc2N)cc1OC,0.64%
9,CCC(c1nnc(SCC(=O)NNC(=O)c2ccccc2)n1Cc1ccccc1)N(C)C (stereo not drawn),1.64%
10,O=C(NCCSc1ncc(-c2ccccc2)[nH]1)c1ccco1,5.65%
11,COc1ccc2cc(S(=O)(=O)Nc3ccccn3)ccc2c1,2.15%
12,CC(C)CC[n+]1ccn(C2=C([O-])c3ccccc3C(=O)/C2=N\S(=O)(=O)c2ccccc2)c1,70.8% (active)
13,CN1C(=O)CC(c2ccccc2)C1=O (stereo not drawn),7.68%
14,COc1c(O)cc2oc(-c3ccc(O)c(O)c3)cc(=O)c2c1O,37% (active)
15,O=C(CSc1n[nH]c(-c2cccs2)n1)N1CCCCC1,0.4%
16,O=[N+]([O-])c1ccc(N/N=C/c2ccccc2)cc1,2.07%
17,COc1ccc(CCNC(=O)COC(=O)C2CCCCC2)cc1,3.87%
18,Cc1ccc(/C=C2/SC(=S)N(CCC(=O)NCCCN3CCOCC3)C2=O)cc1,36.4% (active)
19,COc1ccc(NC(=O)CSc2nc(C)cs2)cc1,4.13%
20,COc1ccccc1C(=O)NCCC(=O)NN1C(=O)NC2(CCCCC2)C1=O,0.1%

row,Compound,inhibition
1,Cc1nn(-c2ccccc2)c(C)c1NC(=O)CCl,82.7% (active)
2,Cc1cc(C(=O)N/N=C/c2ccccc2[N+](=O)[O-])c(C)o1,-0.23%
3,Cc1c(C)n2c(SCC(=O)NC3CCCC3)nnc2[nH]c1=O,3.72%
4,NC(=S)N/N=C/c1coc2cc(Cl)ccc2c1=O,0.72%
5,Cc1cc(Cl)c(S(=O)(=O)NCC2CCCO2)cc1OCC(N)=O (stereo not drawn),-0.4%
6,O=C(NNc1ccccn1)c1ccc(Cl)nc1,12.7%
7,CC(=O)N(C1=C(Cl)C(=O)c2ccccc2C1=O)c1ccc(C(=O)O)cc1,79.7% (active)
8,Cc1ccc([N+](=O)[O-])cc1S(=O)(=O)N1CCCN(C)CC1,2.63%
9,COc1cc(/C=N/NC(=O)c2cc(C)n(-c3ccc(F)cc3)c2C)cc(OC)c1O,35.7% (active)
10,Oc1cccc(/C=N/Nc2ccc(Cl)nn2)c1O,73% (active)
11,COc1cc(/C=N/NC(=O)c2cc(-c3ccccc3C)nc3ccccc23)cc(OC)c1O,3%
12,COc1ccc(C(=O)OCC(=O)c2ccc(Cl)s2)c(OC)c1OC,2.69%
13,CCOC(=O)C(C)N(c1ccccc1Cl)S(C)(=O)=O (stereo not drawn),2.86%
14,O=C(Nc1ccc(S(=O)(=O)Nc2nccs2)cc1)c1cc(=O)[nH]c2ccccc12,-5.17%
15,CC1C(=O)Nc2ccccc2N1C(=O)c1ccc(F)cc1F (stereo not drawn),52.8% (active)
16,O=c1cc(CCl)nc2scc(-c3ccccc3)n12,85.3% (active)
17,Cc1ccc2nc(NC(=O)CSc3nc(=O)n(CCCN(C)C)c4c3CCC4)sc2c1,-12.3%
18,Cc1ccccc1NC(=O)COc1cccc2c1CCNC2=O,0.64%
19,CC(OC(=O)CCC(=O)c1ccccc1)C(=O)Nc1ccc(F)cc1 (stereo not drawn),3.4%
20,O=[N+]([O-])C(=c1ccc2c(c1)N1C3=C(CCCC3)CC3CCCCC31N=2)[N+](=O)[O-] (stereo not drawn),35.2% (active)

row,Compound,inhibition
1,COc1ccc(CCNc2cc(N3CCN(C(=O)c4ccccc4OC)CC3)ccc2[N+](=O)[O-])cc1OC,0.42%
2,COc1ccc(-n2ncc3c(SCC(=O)NNC(C)=O)ncnc32)cc1,-13%
3,CC1CCC(CN2CCN=C2N(C)C)CC1 (stereo not drawn),1.09%
4,CC(C)(C)c1ccc(C(=O)NCc2ccco2)cc1,-7.66%
5,CCN(CC(=O)NCc1cccs1)C(=O)c1ccc(OC)c(S(=O)(=O)N2CCOCC2)c1,11.9%
6,CC(CCN1CCN=C1N(C)C)c1ccccc1 (stereo not drawn),4.27%
7,Clc1ccccc1CSc1nnc(-c2ccco2)c(-c2ccco2)n1,53% (active)
8,CCc1cccc(NC(=O)CCC(=O)O)c1,1.54%
9,CCOC(=O)c1c(NC(=O)c2ccc(S(=O)(=O)N(C)CC3CCCO3)cc2)sc2c1CC(C)(C)NC2(C)C (stereo not drawn),55.4% (active)
10,Cc1ccc(C)c(OCC(=O)N2CCN(C(=O)c3ccco3)CC2)c1,-2.08%
11,O=c1[nH]c(SCc2ccccc2)nnc1-c1ccccc1,-7.41%
12,CC(Oc1cccc(Cl)c1)C(=O)Nc1ccc(S(=O)(=O)Nc2ncccn2)cc1 (stereo not drawn),-7.06%
13,Cc1csc(NC(=O)CSc2nc(=O)n(CCCN(C)C)c3c2CCC3)n1,10.8%
14,Oc1c(C=Nc2cccc3nsnc23)ccc2ccccc12,64.1% (active)
15,O=C(NCC1CC1)c1onc(CSc2ccccc2)c1C(=O)NCC1CC1,4.37%
16,CCOC(=O)COc1cc(O)c2c(=O)cc(-c3ccccc3)oc2c1,4.45%
17,C#CCOCCOCCOCCNc1nc(N2CCN(C(=O)CCCCCCCCCCNC(=O)[C@H]([C@@H](C)CC)n3cc(CCCCN=C(N)N)nn3)CC2)nc(N2CCN(C(=O)CCCCCCCCCCNC(=O)[C@H](CO)n3cc(CCCSC)nn3)CC2)n1,0.8%
18,CC(C)Cn1c(N)c(C(=O)NCc2cccs2)c2nc3ccccc3nc21,38.5% (active)
